Laboratory results as given in publication PMC9911399, “Two distinct binding modes provide the RNA-binding protein RbFox with extraordinary sequence specificity”.
Positions count from the first letter of the chain named. The full ranking holds about 16,000 sequences; the median of “ka relative to ugcaugu” is about 0.096, and the highest 2% start at about 0.35. Many of the other results were omitted from the sample, so the highest values are more common in it than they were.

T1: RBFOX1 RRM RbFoxmut (Fox-RRM*) (Homo sapiens, UniProt Q9NWB1 109-208, R118D;E147R;N151S;E152T)
T1 sequence: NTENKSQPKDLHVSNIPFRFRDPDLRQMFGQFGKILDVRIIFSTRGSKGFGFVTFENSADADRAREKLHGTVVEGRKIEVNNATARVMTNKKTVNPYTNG

B1: UAUGCGU (DNA:RNA)
RNA: GGGAGACCGGAAUUCAGAUUGUCCUAUGCGUUUAAAUCCCGUCGUAGCCACCA
DNA 1: CAATCTGAATTCCGGTCTCCC
DNA 2: TGGTGGCTACGACGGGATT
B2: GAAAGGG (DNA:RNA)
RNA: B1 RNA with U25G, U27A, G28A, C29G, U31G
DNA 1: CAATCTGAATTCCGGTCTCCC
DNA 2: TGGTGGCTACGACGGGATT
B3: GGCACGG (DNA:RNA)
RNA: B1 RNA with U25G, A26G, U27C, G28A, U31G
DNA 1: CAATCTGAATTCCGGTCTCCC
DNA 2: TGGTGGCTACGACGGGATT
B4: AUAACAC (DNA:RNA)
RNA: B1 RNA with U25A, A26U, U27A, G28A, G30A, U31C
DNA 1: CAATCTGAATTCCGGTCTCCC
DNA 2: TGGTGGCTACGACGGGATT
B5: UUAGACU (DNA:RNA)
RNA: B1 RNA with A26U, U27A, C29A, G30C
DNA 1: CAATCTGAATTCCGGTCTCCC
DNA 2: TGGTGGCTACGACGGGATT
B6: UCGAUUC (DNA:RNA)
RNA: B1 RNA with A26C, U27G, G28A, C29U, G30U, U31C
DNA 1: CAATCTGAATTCCGGTCTCCC
DNA 2: TGGTGGCTACGACGGGATT
B7: UCGAAAU (DNA:RNA)
RNA: B1 RNA with A26C, U27G, G28A, C29A, G30A
DNA 1: CAATCTGAATTCCGGTCTCCC
DNA 2: TGGTGGCTACGACGGGATT
B8: UCGUAUC (DNA:RNA)
RNA: B1 RNA with A26C, U27G, G28U, C29A, G30U, U31C
DNA 1: CAATCTGAATTCCGGTCTCCC
DNA 2: TGGTGGCTACGACGGGATT
B9: UCGAAUC (DNA:RNA)
RNA: B1 RNA with A26C, U27G, G28A, C29A, G30U, U31C
DNA 1: CAATCTGAATTCCGGTCTCCC
DNA 2: TGGTGGCTACGACGGGATT
B10: UCGAAUG (DNA:RNA)
RNA: B1 RNA with A26C, U27G, G28A, C29A, G30U, U31G
DNA 1: CAATCTGAATTCCGGTCTCCC
DNA 2: TGGTGGCTACGACGGGATT
B11: UCGAUUG (DNA:RNA)
RNA: B1 RNA with A26C, U27G, G28A, C29U, G30U, U31G
DNA 1: CAATCTGAATTCCGGTCTCCC
DNA 2: TGGTGGCTACGACGGGATT
B12: CCAUUAU (DNA:RNA)
RNA: B1 RNA with U25C, A26C, U27A, G28U, C29U, G30A
DNA 1: CAATCTGAATTCCGGTCTCCC
DNA 2: TGGTGGCTACGACGGGATT
B13: UUGGCUG (DNA:RNA)
RNA: B1 RNA with A26U, U27G, G30U, U31G
DNA 1: CAATCTGAATTCCGGTCTCCC
DNA 2: TGGTGGCTACGACGGGATT
B14: GUGGCUG (DNA:RNA)
RNA: B1 RNA with U25G, A26U, U27G, G30U, U31G
DNA 1: CAATCTGAATTCCGGTCTCCC
DNA 2: TGGTGGCTACGACGGGATT
B15: GUGGCUC (DNA:RNA)
RNA: B1 RNA with U25G, A26U, U27G, G30U, U31C
DNA 1: CAATCTGAATTCCGGTCTCCC
DNA 2: TGGTGGCTACGACGGGATT
B16: UUGGCUA (DNA:RNA)
RNA: B1 RNA with A26U, U27G, G30U, U31A
DNA 1: CAATCTGAATTCCGGTCTCCC
DNA 2: TGGTGGCTACGACGGGATT
B17: GUGUGGC (DNA:RNA)
RNA: B1 RNA with U25G, A26U, U27G, G28U, C29G, U31C
DNA 1: CAATCTGAATTCCGGTCTCCC
DNA 2: TGGTGGCTACGACGGGATT
B18: UUGGCUC (DNA:RNA)
RNA: B1 RNA with A26U, U27G, G30U, U31C
DNA 1: CAATCTGAATTCCGGTCTCCC
DNA 2: TGGTGGCTACGACGGGATT
B19: GAACUCU (DNA:RNA)
RNA: B1 RNA with U25G, U27A, G28C, C29U, G30C
DNA 1: CAATCTGAATTCCGGTCTCCC
DNA 2: TGGTGGCTACGACGGGATT
B20: CGGUAAG (DNA:RNA)
RNA: GGGAGACCGGAAUUCAGAUUGUCCCGGUAAGUUAAAUCCCGUCGUAGCCACCA
DNA 1: CAATCTGAATTCCGGTCTCCC
DNA 2: TGGTGGCTACGACGGGATT

Molecular target: T1, RBFOX1 RRM RbFoxmut (Fox-RRM*)
Assay: EMSA; HiTS-Eq, 1 nM pool, 10 min; buffer printed only for the single-RNA assays: 10 mM Tris pH 7.5, 150 mM NaCl, 3.4 mM EDTA, 0.001% NP-40, 30 C
Settings: tags: His6 N-terminal (pET28a); label: 5' 32P
Summary of the method: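 Purified RbFox RRM, wild type or mutant, was incubated for 10 min in 50 µL with 1 nM of a 5′-radiolabelled RNA pool carrying 7 randomized nucleotides, whose flanks were annealed to DNA oligonucleotides, over a series of increasing protein concentrations. Unbound RNA was resolved on 8% native PAGE, cut out, reverse-transcribed, barcoded by PCR and sequenced on an Illumina HiSeq 2500. Relative association constants were derived from changes in read counts for each RNA species versus the control reaction and normalised to the cognate motif.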

Binder	binding signal
B1	0.108 KA relative to UGCAUGU
B2	0.0436 KA relative to UGCAUGU
B3	0.149 KA relative to UGCAUGU
B4	0.0733 KA relative to UGCAUGU
B5	0.0743 KA relative to UGCAUGU
B6	0.115 KA relative to UGCAUGU
B7	0.0789 KA relative to UGCAUGU
B8	0.192 KA relative to UGCAUGU
B9	0.36 KA relative to UGCAUGU
B10	1.31 KA relative to UGCAUGU
B11	0.239 KA relative to UGCAUGU
B12	0.131 KA relative to UGCAUGU
B13	0.435 KA relative to UGCAUGU
B14	0.549 KA relative to UGCAUGU
B15	0.125 KA relative to UGCAUGU
B16	0.168 KA relative to UGCAUGU
B17	0.132 KA relative to UGCAUGU
B18	0.134 KA relative to UGCAUGU
B19	0.053 KA relative to UGCAUGU
B20	0.0872 KA relative to UGCAUGU
